Tests used:
Type in all cases: functional
[1] = biological target: Solute carrier family 2, facilitated glucose transporter member 1 (Homo sapiens) (UniProt P11166); assay: ST_JUDE_LEISH: Cytotoxicity at 2uM final concentration against transgenic Leishmania Mexicana promastigotes LmGLUT1 that are glucose transport deficient and complemented with the human glucose transporter GLUT1. Activity is measured by DNA content using SYBR green in vitro
[2] = biological target: Hexose transporter 1 (Plasmodium falciparum) (UniProt O97467); assay: ST_JUDE_LEISH: Cytotoxicity at 2uM final concentration against transgenic Leishmania Mexicana promastigotes LmPfHT that are glucose transport deficient and complemented with the Plasmodium falciparum hexose transporter. Activity is measured by DNA content using SYBR green in vitro
[3] = biological target: Glucose transporter (Leishmania mexicana) (UniProt O61059); assay: ST_JUDE_LEISH: Cytotoxicity at 2uM final concentration against transgenic Leishmania Mexicana promastigotes LmGT2 that are glucose transport deficient and complemented with the L. Mexicana glucose transporter 2. Activity is measured by DNA content using SYBR green in vitro

Solute carrier family 2, facilitated glucose transporter member 1 (Homo sapiens), sequence (P11166 whole entry): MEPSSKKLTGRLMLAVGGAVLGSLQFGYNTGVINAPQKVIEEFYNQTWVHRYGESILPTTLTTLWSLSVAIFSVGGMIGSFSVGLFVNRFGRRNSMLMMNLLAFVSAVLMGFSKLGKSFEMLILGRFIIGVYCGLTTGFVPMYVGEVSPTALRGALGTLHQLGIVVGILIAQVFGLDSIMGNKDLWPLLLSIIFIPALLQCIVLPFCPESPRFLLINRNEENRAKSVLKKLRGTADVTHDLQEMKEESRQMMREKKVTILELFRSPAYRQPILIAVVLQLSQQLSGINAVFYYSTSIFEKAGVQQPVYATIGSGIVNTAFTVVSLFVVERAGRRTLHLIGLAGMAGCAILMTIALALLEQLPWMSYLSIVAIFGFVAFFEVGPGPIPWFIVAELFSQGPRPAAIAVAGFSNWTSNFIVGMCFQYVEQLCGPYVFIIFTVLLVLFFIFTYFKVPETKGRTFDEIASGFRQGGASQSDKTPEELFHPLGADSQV

| Structure (SMILES) | inhibition [1] [%] | inhibition [2] [%] | inhibition [3] [%] |
| --- | --- | --- | --- |
| COc1ccc(-n2nc(C)cc2C(=O)NCc2ccc(-c3c(C)noc3C)cc2)cc1 | 2.56 | 2.4 | -0.58 |
| O=C(Nc1cccc(-c2nn3ccccc3c2-c2ccnc(Nc3cccc(F)c3)n2)c1)c1c(F)ccc(F)c1Cl | 9.38 | 10.4 | 6.24 |
| Oc1c(CN2CCC(Cc3ccccc3)CC2)cc(Cl)c2cccnc12 | 13.5 | 14 | 9.31 |
| O=C(NC1CC1)c1cnc(N2CCN(Cc3ccc(Cl)cc3)CC2)c(Cl)c1 | 5.43 | 1.16 | -5.97 |
| CC(C)(C)c1cc(C(=O)N2CCN(c3nccnc3C#N)CC2)n(Cc2ccccc2)n1 | 1.68 | 1.96 | 1.02 |
| Cc1ccc2[nH]c(C)cc(=NN=Cc3cccc(F)c3)c2c1 | 5.05 | 7 | 3.38 |
| O=C(Nc1ccc(C(F)(F)F)cc1)c1cccc(S(=O)(=O)NC2CCN(CC3CCCCC3)CC2)c1 | 5.27 | 5.53 | 4.52 |
| COc1cc(SC)ccc1C(=O)N1CC(C)CC(C)C1 (centres undefined) | 11.1 | 11.1 | 9.2 |
| CCNC(=O)c1cc(S(=O)(=O)N2CCN(c3ccccn3)CC2)cs1 | 0.14 | -0.21 | 2.62 |
| Cc1cc2nc(-c3ccc(C(=O)NC4CCN(Cc5ccccc5)CC4)cc3)[nH]c2cc1C | 14.1 | 12.9 | 10.7 |
| Cc1ccc(NC(=O)Nc2cccc(Cl)c2)cc1-c1ccc(C(=O)Nc2ccncc2)cc1 | -1.84 | -1.56 | -1.5 |
| COc1ccc(-c2ncnc(C(F)(F)F)c2-c2ccc(Cl)cc2)c(O)c1 | 3.19 | 3.07 | 2.96 |
| O=S1(=O)NC2(CCN(CCc3ccc(Cl)cc3)CC2)Nc2cc(F)cc(F)c21 | 7.66 | 8.79 | 7.55 |
| COc1cccc(C23NC(=Nc4nc5ccccc5[nH]4)NC2(c2cccc(OC)c2)NC(=Nc2nc4ccccc4[nH]2)N3)c1 (centres undefined) | 6.07 | 4.74 | 3.29 |
| CCCCN(CCCC)CCNC(=O)c1ccc(-c2nc3cc(Cl)ccc3[nH]2)c(OCC)c1 | 4.49 | 2.11 | 4.26 |
| Cc1cccc2nc(-c3ccc(-c4ccc(CN5CC(C)OC(C)C5)cc4)cc3)[nH]c12 (centres undefined) | 4.48 | 3.58 | 0.01 |
| COc1ccc(CSC2CCCCC23NC(=S)NC3=S)cc1 (centres undefined) | 4.42 | 1.41 | 3.2 |

| Structure (SMILES) | inhibition [1] [%] | inhibition [2] [%] | inhibition [3] [%] |
| --- | --- | --- | --- |
| COc1ccc2nccc([C@@H](O)CN3CCC(NC(=O)Cc4ccc(Br)c5ccccc45)CC3)c2c1 | 3.72 | 3.24 | 1.16 |
| O=C(CCc1c[nH]cn1)Nc1ccc(-c2cccc(-c3nc4ccccc4[nH]3)c2)cc1 | 0.28 | 0.66 | 0.03 |
| CCCCCN1CCCCC(NS(=O)(=O)c2ccc(C(=O)Nc3cccc(C(F)(F)F)c3)cc2)C1 (centres undefined) | 6.68 | 5.05 | 3.25 |
| CC(C)CC(=O)Nc1cc(=O)[nH]c2nc(-c3ccccc3)nn12 | 3.45 | 3.9 | 4.09 |
| Cc1[nH]cc(Br)c(=O)c1-c1ccc(Oc2ccccc2)cc1 | 2.07 | 2.3 | 1.32 |
| CN1CCN(c2ccnc3ccc(NC(=O)Nc4ccc(Cl)c(Cl)c4)cc23)CC1 | 6.24 | 6.07 | 6.56 |
| O=C(CCc1cccnc1)Nc1cccc(-c2ccc(-c3nc4cc(C(F)(F)F)ccc4[nH]3)s2)c1 | -0.82 | 1.89 | 2.16 |
| O=C1COc2ccc(CNC3CCC(O)(CCc4ccnc5cc6c(cc45)OCCO6)CC3)nc2N1 (centres undefined) | 3.59 | 3.14 | 2.8 |
| COc1ccc2ncc(F)c(CCN3CCC(NCc4cc(OC)c5c(c4)OCCO5)CC3)c2n1 | 7.06 | 6.92 | 1.31 |
| Cc1cccc2nc(-c3cccc(-c4ccc(NC(=O)C(C)(C)c5ccccn5)cc4)c3)[nH]c12 | 3.05 | 1.16 | 2.94 |
| Nc1nc(N)c2c(ccc3nn(S(=O)(=O)N4CCCC4)cc32)n1 | 4.35 | 4.05 | 4.06 |
| COc1c(C2CCN(CCCCNC(=O)c3ccc(-c4ccc(C#N)cc4)cc3)CC2)cc(Cl)c2c1CCCC2 | 1.68 | 2.86 | 0.77 |
| Cc1nc(SCC(=O)N2CCCC2=O)c2c(C)c(C)sc2n1 | 8.94 | 8.95 | 6.78 |
| COc1ccc(N2CCN(CCCC/C=C/c3ccc(NC(=O)c4cc(Cl)cc(Cl)c4)cc3)CC2)c(OC)c1 | 2.58 | 1.17 | 0.93 |
| Cc1nn(-c2cccc(Cl)c2)c2c1C(C(=O)c1ccc3c(c1)OCO3)CC(=O)N2 (centres undefined) | -2.6 | -0.95 | -2.87 |
| COC(=O)c1ccc2nc(-c3cc(-c4cccc(-c5ccccc5)c4)cnc3N)[nH]c2c1 | 5.22 | 5.28 | 4.17 |

From ChEMBL document CHEMBL3433997, “St. Jude Leishmania screening dataset” (2016)
